Assay [1] has as its target Tumor susceptibility gene 101 protein (Homo sapiens) (UniProt Q99816). Briefly: qHTS Assay for Iinhibitors of HIV-1 Budding by Blocking the Interaction of PTAP/TSG101: Hit Validation (AID 651600). Also: potency is read from the fitted curve at half-maximal effect; nearly all actives have a fitted effect of over 70% in size. In short, it runs like this: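 Displacement of a FITC-labeled PTAP-motif peptide (50 nM) from the Tsg101 binding domain (10 uM) was monitored by fluorescence polarization after a 20 min room-temperature incubation.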
(In qHTS, concentration-response curves come from the screen itself.)

Assay [2] concerns the target Rap guanine nucleotide exchange factor 3 (Homo sapiens) (UniProt O95398). The assay can be described thus: Confirmatory qHTS for antagonist of cAMP-regulated guanine nucleotide exchange factor 3 (EPAC1) (AID 1645880).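 Also: plate controls were DMSO only for no effect and full effect of the ATA control for full effect; nearly all actives have a fitted effect of over 55% in size.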 The conditions noted are these: EPAC1 Rap1B-BODIPY-GDP exchange, fluorescence; activity, negative = inhibition: at 115 µM (top of the series). The gist of the method:
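Nucleotide exchange uses 100 nM EPAC1, 250 nM RAP1B-BODIPY-GDP and 50 uM GDP, with compounds in a concentration-titration series. After 5 min at room temperature, fluorescence (480 nm ex/540 nm em) is read every 5 min for 30 min. Data are normalized to control ATA and DMSO.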

In assay [3] the target is Rap guanine nucleotide exchange factor 4 (Homo sapiens) (UniProt Q8WZA2). Briefly: Confirmatory qHTS for agonist of cAMP-regulated guanine nucleotide exchange factor 4 (EPAC2) (AID 1645884). Also: nearly all actives have a fitted effect of over 65% in size. Also: potency is read from the fitted curve at half-maximal effect. As to activation: % is scaled to controls: 0 for no effect and ±100 for the full control effect.
Chain of Rap guanine nucleotide exchange factor 4 (Homo sapiens) (Q8WZA2 whole entry, looked up): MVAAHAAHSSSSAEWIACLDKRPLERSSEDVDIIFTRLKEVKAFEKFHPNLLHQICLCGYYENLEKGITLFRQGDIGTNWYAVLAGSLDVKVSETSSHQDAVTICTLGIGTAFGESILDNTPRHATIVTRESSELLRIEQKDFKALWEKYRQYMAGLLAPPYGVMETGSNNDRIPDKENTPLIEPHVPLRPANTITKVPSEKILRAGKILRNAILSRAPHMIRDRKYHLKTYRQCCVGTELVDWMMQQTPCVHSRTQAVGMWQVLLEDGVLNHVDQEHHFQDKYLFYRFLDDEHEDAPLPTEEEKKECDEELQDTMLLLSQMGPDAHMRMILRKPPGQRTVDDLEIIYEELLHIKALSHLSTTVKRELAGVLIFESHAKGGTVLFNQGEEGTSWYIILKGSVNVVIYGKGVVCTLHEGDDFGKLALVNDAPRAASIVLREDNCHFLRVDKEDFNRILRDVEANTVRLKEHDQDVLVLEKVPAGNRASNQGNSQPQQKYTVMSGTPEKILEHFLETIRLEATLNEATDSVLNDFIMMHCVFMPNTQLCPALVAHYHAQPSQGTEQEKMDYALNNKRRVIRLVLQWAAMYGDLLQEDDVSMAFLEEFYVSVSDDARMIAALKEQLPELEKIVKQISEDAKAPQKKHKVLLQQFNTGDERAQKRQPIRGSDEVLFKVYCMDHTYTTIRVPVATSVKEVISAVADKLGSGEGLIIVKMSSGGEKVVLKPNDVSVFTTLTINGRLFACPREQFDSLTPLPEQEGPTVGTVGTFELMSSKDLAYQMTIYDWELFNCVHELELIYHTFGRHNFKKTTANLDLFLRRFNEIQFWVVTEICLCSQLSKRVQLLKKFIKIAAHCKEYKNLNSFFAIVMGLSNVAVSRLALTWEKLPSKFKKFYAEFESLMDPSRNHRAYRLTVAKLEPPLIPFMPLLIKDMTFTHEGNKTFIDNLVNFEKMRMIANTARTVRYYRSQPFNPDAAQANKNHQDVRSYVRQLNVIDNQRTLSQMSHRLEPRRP
Assay [4] shares this target. Briefly: Confirmatory qHTS for antagonist of cAMP-regulated guanine nucleotide exchange factor 4 (EPAC2) (AID 1645885). Also: nearly all actives have a fitted effect of over 25% in size. Also: potency is read from the fitted curve at half-maximal effect. As to activity change, negative = inhibition: % is scaled to controls: 0 for no effect and ±100 for the full control effect.
In assay [5] the target is Rap guanine nucleotide exchange factor 3 (Homo sapiens) (UniProt O95398). Briefly: Counterscreen qHTS for antagonist of cAMP-regulated guanine nucleotide exchange factor 3 (EPAC1) (AID 1645888).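 Also: fluorescence loss as bound BODIPY-GDP is released from Rap1B; % of control where 0% means no effect.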 In short, it runs like this: (§1)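 Rap1B–BODIPY-GDP (250 nM) with 50 uM GDP; compounds pin-transferred to 9.74 nM–152 uM final (activator) or from 7.32 nM upwards (inhibitor). Fluorescence Ex/Em 480/540 nm read at 5 and 30 min, then after adding cAMP or buffer, at room temperature.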
Chain of Rap guanine nucleotide exchange factor 3 (Homo sapiens) (O95398 whole entry, looked up): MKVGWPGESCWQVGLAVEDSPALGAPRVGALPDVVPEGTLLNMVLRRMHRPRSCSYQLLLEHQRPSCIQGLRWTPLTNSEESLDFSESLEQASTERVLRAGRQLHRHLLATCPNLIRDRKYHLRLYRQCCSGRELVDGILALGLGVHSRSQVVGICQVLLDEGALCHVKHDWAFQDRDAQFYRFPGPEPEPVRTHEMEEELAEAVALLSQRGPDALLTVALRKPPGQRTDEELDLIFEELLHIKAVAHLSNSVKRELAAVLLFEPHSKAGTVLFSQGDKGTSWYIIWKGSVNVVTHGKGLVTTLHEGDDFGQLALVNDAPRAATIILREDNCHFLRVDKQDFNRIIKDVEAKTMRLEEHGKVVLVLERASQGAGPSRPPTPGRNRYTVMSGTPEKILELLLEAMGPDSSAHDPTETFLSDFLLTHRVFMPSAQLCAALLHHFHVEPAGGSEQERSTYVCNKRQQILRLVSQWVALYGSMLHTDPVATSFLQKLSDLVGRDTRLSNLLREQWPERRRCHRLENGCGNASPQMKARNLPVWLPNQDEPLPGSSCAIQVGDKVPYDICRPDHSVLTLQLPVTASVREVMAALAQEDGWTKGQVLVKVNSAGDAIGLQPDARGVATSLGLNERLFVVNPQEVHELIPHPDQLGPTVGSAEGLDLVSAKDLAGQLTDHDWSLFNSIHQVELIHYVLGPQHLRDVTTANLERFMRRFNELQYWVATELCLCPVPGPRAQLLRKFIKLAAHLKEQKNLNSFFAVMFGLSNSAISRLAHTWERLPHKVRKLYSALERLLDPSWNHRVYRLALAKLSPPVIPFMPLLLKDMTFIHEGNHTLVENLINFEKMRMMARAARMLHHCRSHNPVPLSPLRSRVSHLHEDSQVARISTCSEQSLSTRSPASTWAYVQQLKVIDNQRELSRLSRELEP

Assay [6] shares this target. Briefly: Counterscreen qHTS for agonist of cAMP-regulated guanine nucleotide exchange factor 3 (EPAC1) (AID 1645889). Also: nearly all actives have a fitted effect of over 40% in size. Also: potency is read from the fitted curve at half-maximal effect. As to activation: % of control where 0% means no effect. In short, it runs like this: as §1
On the technique in general: The purpose of a counterscreen is to sort out artefacts and off-target activity.

A short description of assay [7]: AP1 Signaling Pathway (AID 357; active = well fitted curve in either direction with a large enough effect, not every such curve was filed as active;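 also: ME-180 reporter cells stimulated with EGF at its EC50 level; % is scaled to controls: 0 for no effect and ±100 for the full control effect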). The conditions noted are these: ME-180 AP-1-bla reporter, EGF-induced, beta-lactamase ratio, 5 h; at 7.69 µM (top of the series) unless noted. The gist of the method: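 Modulation of EGF-driven AP-1 transcription was assessed with a beta-lactamase reporter in ME-180 cells. Compound and EC50 EGF were co-incubated 5 hours at 37 °C before 2.5-hour CCF4 loading at room temperature and dual-emission reading.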

Assay [8] addresses Glucocorticoid receptor (Homo sapiens) (UniProt P04150). The assay can be described thus: GR-GFP Redistribution (AID 450;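 active = compounds whose dose series gives a full or clear partial fitted curve of increased nuclear translocation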; also: potency is read from the fitted curve at half-maximal effect). The conditions noted are these: U2OS GR-GFP nuclear translocation, laser cytometry, 2 h.
The nature of assay [9]: qHTS Assay for Identification of Small Molecule Agonists for Hypoxia Response Element Signaling Pathway (AID 914; active = well fitted activation curve with a large enough effect in the signal ratio, with a control signal flat, not every such curve was filed as active; the % refers to the signal ratio; also: potency is read from the fitted curve at half-maximal effect). As to conditions: ME-180 (cervical carcinoma) HRE-bla reporter, beta-lactamase ratio, CoCl2, 17 h; activation: hits give high values. The gist of the method:
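Read-out: CCF4 FRET ratio of 460nm to 530nm emission (excitation 405nm) after 2.5 hours at room temperature, taken from HRE-bla ME-180 cells that had been exposed to compound and EC50 CoCl2 for 17 hours.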

Drawing on PubChem BioAssay (NCATS), this text covers Potency, activation and activity change, negative = inhibition for 20 compounds.

Molecules are shown by their SMILES. Unmarked numbers belong to inactive results. Records with an inconclusive call do not appear. Calls of active or inactive are those of the source. Unless noted, calls follow the shape of the dose curve; as a rule, active = well fitted curve in the direction sought with a large enough effect; inconclusive = small, poorly fitted or top-dose-only effect, or another doubt; inactive = no such curve, though single readings can be large; an effect the other way counts as inactive or inconclusive.

Chain of Tumor susceptibility gene 101 protein (Homo sapiens) (Q99816 whole entry, looked up, the tested form may be a part): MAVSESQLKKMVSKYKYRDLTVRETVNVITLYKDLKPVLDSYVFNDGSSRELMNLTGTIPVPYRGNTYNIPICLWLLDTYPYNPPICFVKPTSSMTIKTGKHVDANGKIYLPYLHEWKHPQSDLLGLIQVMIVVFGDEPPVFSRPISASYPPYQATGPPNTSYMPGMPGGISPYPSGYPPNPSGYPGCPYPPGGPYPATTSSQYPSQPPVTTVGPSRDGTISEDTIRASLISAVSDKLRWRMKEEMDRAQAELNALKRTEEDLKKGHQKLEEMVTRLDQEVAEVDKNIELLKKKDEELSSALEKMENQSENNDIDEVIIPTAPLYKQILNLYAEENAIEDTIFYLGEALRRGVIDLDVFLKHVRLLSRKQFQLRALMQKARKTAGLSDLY
Chain of Glucocorticoid receptor (Homo sapiens) (P04150 whole entry, looked up): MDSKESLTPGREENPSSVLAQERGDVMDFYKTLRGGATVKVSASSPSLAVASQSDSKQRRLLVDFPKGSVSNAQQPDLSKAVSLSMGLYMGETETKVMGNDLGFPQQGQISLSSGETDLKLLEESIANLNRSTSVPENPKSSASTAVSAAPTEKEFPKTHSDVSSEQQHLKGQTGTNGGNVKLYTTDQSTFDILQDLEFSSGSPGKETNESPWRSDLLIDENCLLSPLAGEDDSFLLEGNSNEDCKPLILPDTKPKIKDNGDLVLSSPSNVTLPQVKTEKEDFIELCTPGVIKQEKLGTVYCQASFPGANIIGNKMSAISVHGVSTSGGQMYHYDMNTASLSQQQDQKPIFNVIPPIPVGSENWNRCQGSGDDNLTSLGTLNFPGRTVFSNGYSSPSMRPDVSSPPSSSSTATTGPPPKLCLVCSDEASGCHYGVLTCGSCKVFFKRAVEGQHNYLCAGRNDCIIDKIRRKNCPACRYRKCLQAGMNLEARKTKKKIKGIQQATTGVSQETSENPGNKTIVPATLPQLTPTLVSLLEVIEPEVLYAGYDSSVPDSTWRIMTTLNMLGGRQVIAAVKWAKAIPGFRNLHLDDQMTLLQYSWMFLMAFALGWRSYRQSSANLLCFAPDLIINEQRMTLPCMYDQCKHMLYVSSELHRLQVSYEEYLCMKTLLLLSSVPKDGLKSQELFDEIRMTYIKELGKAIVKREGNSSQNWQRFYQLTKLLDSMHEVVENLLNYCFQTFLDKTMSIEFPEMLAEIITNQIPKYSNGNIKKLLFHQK

For the compound `Cc1n[nH]c(C)c1N1C(=O)c2cccc3c(N4CCCCCC4)ccc(c23)C1=O`, the Potency in assay [1] was 20.6 µM (active); in assay [3], 112 µM (active); in assay [6] it was 12.6 µM (active). Besides, the Potency entry in assay [2], in [4] and in assay [5] was “inactive” each time.

Consider `Cc1ccc(S(=O)(=O)N2CCN(C(=O)c3ccc4c(c3)OCO4)CC2)cc1`, for which the Potency result in [2] and in assay [4] was “inactive” throughout. Further, the activation in [3] is 0.378% [at 17.1 µM, percent relative to cAMP agonist control]; in [6], 24.8% [at 30.8 µM]. Moreover, in [5], the activity change, negative = inhibition is -2% [at 30.8 µM].

In the case of `CCN(CC)c1ccc2cc(S(=O)(=O)c3ccc(Cl)cc3)c(=O)oc2c1`, the Potency in assay [1] is 18.3 µM (active); in assay [3], 100 µM (active); in assay [4], 42.6 µM (active). The Potency entry in assay [2] and in [5] was “inactive” each time.

Take `N=C1/C(=C/c2coc3ccccc3c2=O)C(=O)N=C2SC(c3ccco3)=NN12`: the Potency result in [2], in assay [3], in [4] and in [5] was “inactive” each time. For the same compound, in assay [6], the Potency is 39.8 µM (active).

On to `O=C(OCCN1C(=O)c2cccc3c(N4CCOCC4)ccc(c23)C1=O)c1ccccc1Cl`, for which the Potency entry in assay [2] and in assay [4] was “inactive” each time. Also, the activation in assay [3] was 17.6% [at 17.1 µM, percent relative to cAMP agonist control]. In addition, the activity change, negative = inhibition in [5] is 1.86% [at 30.8 µM]. Besides, the Potency in assay [6] was 11.2 µM (active).

In the case of `CCC(C)n1c(=N)c(C#N)cc2c(=O)n3ccccc3nc21` (stereo not given), the Potency entry in assay [2] and in assay [4] was “inactive” in each case. Further, the activation in assay [3] is -1.22% [at 17.1 µM, percent relative to cAMP agonist control]; in assay [6], -4.07% [at 30.8 µM]. Moreover, in assay [5], the activity change, negative = inhibition was -20.2% [at 30.8 µM].

In the case of `Nc1ccc2nc3c(=O)n(CCc4ccccc4)c(=O)[nH]c3nc2c1`, the Potency in assay [1] is 3.26 µM (active); in assay [3] it was 100 µM (active); in [4], 42.6 µM (active); in assay [6] it was 70.8 µM (active). For the same compound, the Potency result in assay [2] and in assay [5] was “inactive” each time.

As to `CCN(CC)c1ccc2cc(-c3nc(-c4ccccc4)no3)c(=O)oc2c1`, the Potency entry in assay [2] and in [5] was “inactive” in each case. The Potency in assay [3] is 31.6 µM (active); in [4], 6.01 µM (active); in assay [6], 56.2 µM (active).

On to `CCN(CC)c1ccc2cc(C=O)c(=O)oc2c1`, for which the Potency entry in [2] and in [4] was “inactive” in each case. The activation in assay [3] is 6.38% [at 17.1 µM, percent relative to cAMP agonist control]. For the same compound, the activity change, negative = inhibition in assay [5] was 96.9% [at 30.8 µM]. For the same compound, the Potency in assay [6] is 12.6 µM (active).

`COc1ccc(N=Cc2sc(O)c3ccccc23)cc1`: the Potency entry in assay [2] and in [4] was “inactive” throughout. Also, the activation in [3] was 2.81% [at 17.1 µM, percent relative to cAMP agonist control]; in assay [6], 29% [at 30.8 µM]. The activity change, negative = inhibition in assay [5] was 46.8% [at 30.8 µM].

Consider `O=C(N=c1ccn(-c2nc3ccccc3nc2NS(=O)(=O)c2ccccc2)cc1)c1ccccc1Cl`, for which the Potency result in assay [2] and in [5] was “inactive” in each case. Further, the Potency in assay [3] is 89.1 µM (active); in assay [4], 75.7 µM (active); in assay [6], 79.4 µM (active).

As to `Cc1nn(C)c(C)c1N1C(=O)c2cccc3c(N)ccc(c23)C1=O`, the Potency in assay [1] was 2.59 µM (active); in [3] it was 5.01 µM (active); in assay [6] it was 11.2 µM (active). Besides, the Potency result in assay [2] and in assay [4] was “inactive” throughout. The activity change, negative = inhibition in assay [5] was 353% [at 30.8 µM].

As for `Cc1cc2nc3c(=O)[nH]c(=O)[nH]c3nc2c([N+](=O)[O-])c1N`, the Potency was 13 µM (active) in [1], 100 µM (active) in assay [3] and 56.2 µM (active) in assay [6]. Moreover, the Potency entry in [2], in assay [4] and in [5] was “inactive” each time.

As to `Cc1ccc[n+](-c2nc([O-])sc2C=O)c1`, the Potency in [1] was 4.61 µM (active); in assay [3] it was 100 µM (active); in assay [6], 39.8 µM (active). The Potency entry in assay [2], in assay [4] and in [5] was “inactive” each time.

As to `Cn1nc(-c2ccccc2)c2nc3ccccc3nc21`, the Potency is 16.3 µM (active) in assay [1], 100 µM (active) in assay [3] and 75.7 µM (active) in assay [4]. Further, the Potency result in assay [2], in [5] and in assay [6] was “inactive” throughout.

Consider `CCN(CC)c1ccc2cc(C(=O)Nc3ccccn3)c(=O)oc2c1`, for which the activity change, negative = inhibition in [7] is 7.12% [at 17.2 µM]. In addition, the Potency was above 20.6 µM in assay [8], 3.98 µM (active) in [9] and 100 µM (active) in assay [3]. Also, the Potency entry in [2], in assay [4], in [5] and in assay [6] was “inactive” throughout.

In the case of `COc1ccc(CN(C)C(=O)CC(c2ccccc2)c2ccccc2)cc1`, the Potency entry in assay [2], in [3], in [4], in assay [5] and in assay [6] was “inactive” in each case.

As to `N#CC(Sc1ccccn1)c1ccc(Cl)cc1Cl` (stereo not given), the Potency result in assay [2], in [3], in [4], in assay [5] and in assay [6] was “inactive” in each case.

For `CC1=Nc2ccccc2/C1=C\c1nc(-c2ccccc2)oc1O`, the Potency entry in [2] and in assay [4] was “inactive” each time. The activation in assay [3] is 7.61% [at 17.1 µM, percent relative to cAMP agonist control]; in assay [6], 18.1% [at 30.8 µM]. Moreover, in assay [5], the activity change, negative = inhibition was -10.6% [at 30.8 µM].

As to `O=C1CCNc2ccc(-c3ccccc3)cc21`, the Potency was 8.19 µM (active) in assay [1], 112 µM (active) in assay [3] and 56.2 µM (active) in assay [6]. In addition, the Potency entry in assay [2], in assay [4] and in assay [5] was “inactive” throughout.
